Source: ChEMBL document CHEMBL4513216, “Probing the Open Global Health Chemical Diversity Library for Multistage-Active Starting Points for Next-Generation Antimalarials” (ACS Infect Dis, 2020)
The whole screen tested about 69,000 compounds, of which about 8,600 (12%) showed an effect of 50% or more. The entries come from a sample that favours strong results as a whole.

These compounds were tested on Plasmodium berghei (assay: Screen against P. berghei liver stage (PbLuc), transformed with Luciferase, at 10uM). Conditions: tested at 10 uM.
Type: functional, HepG2
Compound `CN1CCCCC12Cc1ccccc1CN(C(=O)c1ccccc1)C2` (configuration not stated) has an INHIBITION of 10.1%.
`COc1ccccc1OC(C)CNC(=O)c1cnc[nH]1` (configuration not stated) was tested, and the INHIBITION was -15.5%.
With `CN(Cc1ccoc1)C(=O)Cn1ncc(N(C)C)cc1=O` the INHIBITION was 50.5%.
`CCCN1CCC(CC(=O)N(C)C(C)c2cncs2)CC1` (configuration not stated) gave an INHIBITION of 6.33%.
For `COC(=O)CC1CSCCN1C(=O)CCc1c(C)nn(C)c1C` (configuration not stated), the INHIBITION was 19.8%.
In the case of `O=C(NC1CC1)C1CCc2nnc(C3CC3)n21` (configuration not stated), the INHIBITION is reported as 53.2%.
`COc1ccc(C(=O)N2Cc3cc(C)ccc3OCC2CN(C)C)cc1` (configuration not stated) was tested, and the INHIBITION was 66.5%.
`Cn1cc(C(=O)N2CCOc3cc(F)ccc32)ccc1=O` was tested, and the INHIBITION was 16.1%.
`Cc1cc(C(C)NCCN2CCC(N(C)C)CC2)c(C)s1` (configuration not stated) was tested, and the INHIBITION was 46.6%.
For `COCCN1CCC(CNc2nccc(-c3cnn(C)c3)n2)CC1`, the INHIBITION was 13.3%.
`O=C(c1ccccn1)N1CCC2(CC1)COC(COc1cccnc1)C2` (configuration not stated) gave an INHIBITION of 5.67%.
Work on `O=C(c1ccncc1Cl)N1CCN(Cc2ccco2)C(CCO)C1` (configuration not stated) yielded an INHIBITION of 16.2%.
With `CCC(c1ccc(F)cc1)S(=O)(=O)CCO` (configuration not stated) the INHIBITION was 15.9%.
`CCCc1nnc2sc(C3CCN(C4CCN(C)CC4)CC3)nn12` was tested, and the INHIBITION was 44.8%.
`CCC(=O)N1CCC2(CCC(N3CCCC3)c3ccccc32)CC1` (configuration not stated) showed an INHIBITION of 40.8%.
`COc1ccc(CCN(C)C2CCCN(Cc3noc(C)n3)C2)cc1` (configuration not stated) gave an INHIBITION of -42.3%.
For `Nc1cnc(-c2cccc3c2CCNC3)cn1`, the INHIBITION was -0.178%.
`Cc1nc(CN2CCN(c3cc(CCN)ncn3)CC2)cs1` showed an INHIBITION of 17.2%.
`CN(C)C(=O)N1CCCC2(CCN(Cc3ccc(Cl)c(F)c3)C2)C1` (configuration not stated) gave an INHIBITION of 16.9%.
In the case of `Cc1cccc(NC2CCN(C(=O)Nc3ccc(F)cc3C)CC2)n1`, the INHIBITION is reported as -0.113%.
`c1ccc(CC2CCN(Cc3ccnc(-c4cccnc4)n3)CC2)cc1` gave an INHIBITION of 50%.
With `CC1CN(C)CCN1C(=O)Nc1nc(-c2cccn2C)cs1` (configuration not stated) the INHIBITION was 47%.
Work on `Cc1nc(NCc2noc(C3CCCO3)n2)c2sccc2n1` (configuration not stated) yielded an INHIBITION of 75.4%.
In the case of `c1nc2c(c(C3CC3)n1)CCN(Cc1ccc3c(c1)OCO3)CC2`, the INHIBITION is reported as 21.8%.
`Cc1occc1CNC(=O)C1(C)CCCN1C(=O)c1ccccc1` (configuration not stated) showed an INHIBITION of 28.7%.
In the case of `O=C(CC1CCCC1)N1CC[C@H]2[C@H]1CCN2c1nncs1`, the INHIBITION is reported as 43.8%.
For `CC/C=C(/C)C(=O)NS(=O)(=O)c1ccc(C#N)cc1C(F)(F)F`, the INHIBITION was -7.53%.
Compound `Cc1nnc(N2C[C@@H](OCCCn3cccn3)[C@H]3OCCC[C@H]32)s1` has an INHIBITION of 50.1%.
In the case of `CCN(CC1CCOC1)C(=O)c1ccn(-c2cc(C)ccc2OC)n1` (configuration not stated), the INHIBITION is reported as 30.5%.
In the case of `CCc1ncc2c(n1)CN(C(=O)CNC(=O)C(C)C)C2`, the INHIBITION is reported as 10.3%.
`Cc1nc(C(=O)N2CC(C)Sc3ccccc32)cs1` (configuration not stated) was tested, and the INHIBITION was 56.8%.
Compound `Cc1cccc(NC2CCN(C(=O)Nc3ccc(F)c(F)c3)CC2)n1` has an INHIBITION of 67.4%.
`Cc1nccc(C(=O)N2CCCN(Cc3nccn3C(C)C)CC2)n1` gave an INHIBITION of 29.3%.
For `CCc1cnc(C)nc1NCCC(=O)N1CCC(C)CC1`, the INHIBITION was -21.1%.
Compound `CCCn1ncc(C(=O)NC2CCN(CC3CCCO3)CC2)c1C` (configuration not stated) has an INHIBITION of 34.4%.
`CCN(Cc1ccc2c(c1)OCO2)S(=O)(=O)N(C)C(C)C` gave an INHIBITION of -4.16%.
With `Cc1cncc(C(=O)N2CCCC(O)(CN(C)C)CC2)c1` (configuration not stated) the INHIBITION was -5.78%.
`N#Cc1cccc(CN(CC(=O)N2CCCC2)CC2CCCO2)c1` (configuration not stated) gave an INHIBITION of -4.91%.
Work on `CSCc1nc(CCNC(=O)C2CCCN(C(C)=O)C2)cs1` (configuration not stated) yielded an INHIBITION of -90.8%.
For `COCCN(C)C(=O)Nc1cc2c(cc1SC)OCCO2`, the INHIBITION was -34%.
In the case of `CN1[C@H](CO)C[C@H](CNCc2ccc(Cl)c(F)c2)[C@@H]1c1ccccc1F`, the INHIBITION is reported as 53.5%.
With `O=c1cc(Cn2ccnc2)nc2n1CCCN(S(=O)(=O)C1CC1)C2` the INHIBITION was -10.2%.
Work on `CN1CCN(C2COC3(CCN(Cc4ccsc4)CC3)C2)CC1` (configuration not stated) yielded an INHIBITION of 54.4%.
Work on `Cc1ccnc(CNC(=O)C2CC(=O)N(CCN(C)C)C2)c1` (configuration not stated) yielded an INHIBITION of 8.41%.
`Cc1cc(CN2CC[C@H]3C[C@H](C)O[C@@H]3C2)no1` showed an INHIBITION of 34.1%.
`O=C1COC2(CCN(Cc3ccoc3)CC2)CN1c1ccccc1` showed an INHIBITION of -23.4%.
`CN(Cc1cnn(C)c1)C(=O)NC1CCN(c2ncccn2)CC1` was tested, and the INHIBITION was 3.04%.
With `COCC1CN(Cc2sccc2C)Cc2nnn(CC3CC3)c21` (configuration not stated) the INHIBITION was -42.9%.
With `COc1c(C2CCCN2C(=O)c2cc(C)on2)c(C)nn1C` (configuration not stated) the INHIBITION was 14.1%.
Compound `CC(C)CCN(CCC(C)C)Cc1nc2c(cnn2C)c(=O)[nH]1` has an INHIBITION of -11.58%.
With `Cc1noc(CN2CCN(CCO)CC2)n1` the INHIBITION was -14.9%.
`COC(=O)c1ccc(N2CCN(C(=O)c3ccc(O)nc3)C(C)C2)cc1` (configuration not stated) showed an INHIBITION of 2.97%.
